# According to the supplement of paper PMC10646978:
# ± gives the standard deviation.
# Assays:
# Details in all cases: modulator concentration 10 µM
# [1] = tested on: RAW-Dual (murine macrophage reporter line); experiment: NF-kB reporter (SEAP) activity fold change vs agonist alone; higher = enhanced NF-kB activity
# How it was run: (§1)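 Compound reached 10 μM final in each well by pin transfer, onto RAW-Dual murine macrophage reporter cells seeded at 50 000 per well in 384-well plates. After 1 hour at 37 °C, the cells were stimulated overnight with a PRR agonist. SEAP in the supernatant was read with QUANTI-Blue at 620 nm absorbance for NF-κB, and Lucia luciferase was read with QUANTI-Luc luminescence for IRF. Each signal was turned into fold change against the mean agonist-only control on the same plate, and two replicate plates were averaged with propagated errors.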
# [2] = tested on: RAW-Dual (murine macrophage reporter line); experiment: IRF reporter (Lucia luciferase) activity fold change vs agonist alone; higher = enhanced IRF activity
# How it was run: as §1
# [3] = tested on: RAW-Dual (murine macrophage reporter line); experiment: viability score (confluency relative to resting cells, overnight) (fraction); higher = more viable, active = viable (0.7 or more)
# How it was run: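 Two confluency masks, generated with IncuCyte software over all imaged wells, were applied to IncuCyte images of RAW-Dual macrophages. The cells, in 384-well plates, had been exposed overnight to 10 μM final compound. The viability score is confluency as a fraction of resting cells, and a compound met the cutoff only with both masks above 70% of resting cells.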
# [4] = agonist: CpG ODN 1826 0.5 ug/mL
Compound,"NF-kB reporter [1, 4]",NF-kB reporter ([1]; agonist: LPS 0.1 ug/mL),NF-kB reporter ([1]; agonist: MPLA […]),IRF reporter ([2]; agonist: 3'3'-cGAMP 10 ug/mL),IRF reporter ([2]; agonist: LPS 0.1 ug/mL),IRF reporter ([2]; agonist: MPLA […]),viability score [3]
O=C(c1ccc(F)c(F)c1Nc1ccc(I)cc1F)N1CC(O)([C@@H]2CCCCN2)C1,0.155 ± 0.0087,0.0529 ± 0.0032,0.123 ± 0.012,0.871 ± 0.029,4.08 ± 0.27,1.81 ± 0.16,0.0873 (inactive)
O=C(Nc1ccc(F)cc1)c1ccccc1Br,1.06 ± 0.092,1.06 ± 0.069,1 ± 0.065,0.73 ± 0.055,1.06 ± 0.065,1.04 ± 0.22,0.979 (active)
CCN(CC)C(=O)C(=Cc1ccc(Br)cc1)NC(=O)c1ccccc1OC,1.06 ± 0.084,1.09 ± 0.11,1.09 ± 0.075,1.14 ± 0.028,1.61 ± 0.25,1.28 ± 0.12,1.01 (active)
COc1ccc(CNS(=O)(=O)c2ccc3ccccc3c2)cc1,0.795 ± 0.074,0.899 ± 0.079,1.13 ± 0.11,0.974 ± 0.052,1.49 ± 0.11,1.7 ± 0.17,0.972 (active)
Cc1c(-c2ccccc2)nc2ccccc2c1C(=O)N1CCCC1,1.09 ± 0.095,1.13 ± 0.087,1.1 ± 0.069,1.01 ± 0.035,1.62 ± 0.18,1.24 ± 0.13,1.01 (active)
Cc1cc(NC(=O)CC(C)C)ccc1N1CCCCC1=O,1.03 ± 0.097,1.03 ± 0.085,0.936 ± 0.11,1 ± 0.065,1.23 ± 0.11,1.14 ± 0.32,1.01 (active)
CNC1(C)C2CCC(C2)C1(C)C.Cl (centres undefined),0.914 ± 0.23,0.931 ± 0.058,0.961 ± 0.061,0.911 ± 0.078,1.1 ± 0.24,1.06 ± 0.12,1 (active)
Nc1ccn([C@@H]2O[C@H](CO)[C@@H](O)C2(F)F)c(=O)n1,1.8 ± 0.25,1.07 ± 0.28,1.21 ± 0.11,1.59 ± 0.088,1.61 ± 0.35,1.33 ± 0.31,0.241 (inactive)
O=C1CN(CCC2=CCCCC2)C2CS(=O)(=O)CC2N1c1ccc(Cl)cc1 (centres undefined),1.01 ± 0.12,1.07 ± 0.089,0.849 ± 0.071,0.786 ± 0.051,0.892 ± 0.078,1 ± 0.13,1.01 (active)
Brc1ccc2[nH]cc(-c3nnc4ccc5ccccc5n34)c2c1,0.644 ± 0.051,0.877 ± 0.042,1.7 ± 0.35,0.971 ± 0.051,1.4 ± 0.1,2.08 ± 0.22,0.973 (active)
CCCOc1cccc(C(=O)Nc2cccc(S(N)(=O)=O)c2)c1,1.11 ± 0.13,0.97 ± 0.057,0.945 ± 0.058,0.918 ± 0.039,1.39 ± 0.14,1.05 ± 0.27,1 (active)
NC(=O)CSc1nc2ccccc2[nH]1,1.1 ± 0.088,1.07 ± 0.081,0.998 ± 0.037,0.985 ± 0.16,1.09 ± 0.13,0.992 ± 0.16,0.997 (active)
Nc1nc2ccc(OC(F)(F)F)cc2s1,0.955 ± 0.13,1.09 ± 0.3,1.02 ± 0.059,1.07 ± 0.044,1.15 ± 0.24,0.928 ± 0.14,0.965 (active)
CCCCC(=O)N(Cc1ccc(-c2ccccc2-c2nnn[nH]2)cc1)[C@H](C(=O)O)C(C)C [Prestw-1735],1.14 ± 0.14,0.992 ± 0.075,1.05 ± 0.029,0.687 ± 0.03,0.705 ± 0.04,0.645 ± 0.071,0.998 (active)
O=C(CCn1cnc2ccccc2c1=O)NCC1CCCN1c1ccccc1 (centres undefined),1.05 ± 0.054,1 ± 0.086,0.987 ± 0.046,0.983 ± 0.053,1.3 ± 0.086,1.2 ± 0.14,0.995 (active)
COc1ccc(C2(C#N)CCC(C(=O)O)CC2)cc1OC1CCCC1 (centres undefined),1.37 ± 0.11,1.16 ± 0.085,1.37 ± 0.16,1.05 ± 0.048,1.25 ± 0.083,1.38 ± 0.12,1.02 (active)
Cc1ccc(S(=O)(=O)Nc2ccccc2-c2nc3ccccc3o2)cc1,2.45 ± 0.19,1.24 ± 0.081,1.45 ± 0.051,0.323 ± 0.033,1.09 ± 0.048,1.21 ± 0.08,0.713 (active)
O=C(NC1CC2CCC1C2)c1ccccc1Cl (centres undefined),0.725 ± 0.064,0.801 ± 0.047,1.08 ± 0.099,0.983 ± 0.049,1.35 ± 0.12,1.51 ± 0.24,1.02 (active)
Cc1cccc(CS(=O)(=O)N2CCC(S(=O)(=O)c3nccn3C)CC2)c1,1.04 ± 0.078,1.02 ± 0.082,0.983 ± 0.038,1.04 ± 0.088,0.979 ± 0.089,1.05 ± 0.12,0.998 (active)
C=C1CCC2C(C)(CO)C(O)CCC2(C)C1CC=C1C(=O)OCC1O (centres undefined),0.462 ± 0.11,0.496 ± 0.025,0.755 ± 0.11,0.188 ± 0.0064,2.13 ± 0.35,1.51 ± 0.18,0.839 (active)
CCCCCc1ccc(-c2ccc(-c3noc(-c4ccc(CCCC)cc4)n3)cc2)cc1,0.969 ± 0.08,0.97 ± 0.07,0.914 ± 0.086,0.94 ± 0.067,1.32 ± 0.25,1.45 ± 0.31,1.01 (active)
Cc1ccc(C2(c3ccc(C)cc3)CC2C(=O)Nc2ccncc2)cc1 (centres undefined),0.811 ± 0.095,0.865 ± 0.076,0.908 ± 0.033,0.764 ± 0.045,1.04 ± 0.09,1.02 ± 0.074,1 (active)
O=[N+]([O-])c1cc(C(F)(F)F)ccc1N1CCN(CC=Cc2ccccc2)CC1,0.915 ± 0.078,1.07 ± 0.099,0.985 ± 0.071,0.976 ± 0.036,1.47 ± 0.24,1.14 ± 0.12,1.01 (active)
Cc1ccc2nc(NC(=O)CSc3nc4c(c(=O)n3-c3ccccc3)SCC4)sc2c1,0.845 ± 0.11,0.887 ± 0.1,0.853 ± 0.081,0.662 ± 0.021,1.16 ± 0.14,1.27 ± 0.18,1.02 (active)
COc1ccc(CN(CCN(C)C)c2ccccn2)cc1 [Prestw-289],0.902 ± 0.068,1.08 ± 0.11,1.01 ± 0.026,0.976 ± 0.11,0.912 ± 0.1,0.848 ± 0.066,0.993 (active)
CCCCc1oc2ccc(NS(C)(=O)=O)cc2c1C(=O)c1ccc(OCCCN(CCCC)CCCC)cc1.Cl,0.403 ± 0.048,0.998 ± 0.099,1.3 ± 0.14,0.945 ± 0.067,1.2 ± 0.12,1.27 ± 0.18,0.29 (inactive)
CC(=O)Nc1ccc(S(=O)(=O)N2CCC(Oc3nc(C)cc(C)n3)C2)cc1 (centres undefined),1.13 ± 0.099,1.03 ± 0.078,0.969 ± 0.033,0.988 ± 0.063,0.987 ± 0.057,0.932 ± 0.15,0.998 (active)
